Shown are actives, neighbours in structure and some others; about 9.2% of the full set was active somewhere.
ALDH1A1 inh – ALDH1A1 (human) enzyme inhibition | Potency, µM (top dose mostly 75.3 µM), most hits filed as inhibitors | Purified ALDH1A1, NADH fluorescence, propionaldehyde substrate | P00352 | actives 7.3% (n = 220,000)
HPGD block – blocks human HPGD enzyme activity; Potency, µM, usual class: inhibitors; P15428; actives 4.3% (n = 150,000); purified HPGD, NADH fluorescence kinetic, PGE2 substrate
Target sequence (P15428 whole entry, looked up): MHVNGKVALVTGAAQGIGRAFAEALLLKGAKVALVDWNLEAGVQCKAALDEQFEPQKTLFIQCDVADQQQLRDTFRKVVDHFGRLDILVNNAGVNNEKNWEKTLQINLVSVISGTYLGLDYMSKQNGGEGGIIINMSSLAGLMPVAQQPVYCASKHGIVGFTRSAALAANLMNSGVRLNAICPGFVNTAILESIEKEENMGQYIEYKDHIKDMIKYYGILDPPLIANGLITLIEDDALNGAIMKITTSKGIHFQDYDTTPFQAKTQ
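20 nM HPGD preincubated 15 min at room temperature with compound in 50 mM Tris-HCl pH 8, 0.01% Tween 20. Started with 1 mM NAD+ and 30 uM prostaglandin E2; NADH fluorescence (360/450 nm) read 5 times over 30-s intervals, last minus first.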
HttQ103 aggreg – mutant huntingtin aggregation inhibition; PC12 HttQ103-GFP aggregates, Acumen cytometry, 40 h; Potency, µM (titrated, usually from 46.1 µM), hits mostly inhibitors; actives 1.1% (n = 220,000); active = well fitted curve in the direction sought with a large enough effect; inconclusive = small, poorly fitted or top-dose-only effect, or another doubt; inactive = no such curve, though single readings can be large; an effect the other way counts as inactive or inconclusive; also: nearly all actives have a fitted effect of over 60% in size
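Using laser scanning cytometry, GFP-positive aggregates were counted after lysis of PC12 cells induced with 100 nM tebufenozide to express HTT exon 1 Q103–GFP. Compounds were tested in titration.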
KDM4E inh – blocks human JMJD2E demethylase activity; B2RXH2; JMJD2E catalytic domain, FDH-coupled NADH fluorescence (FDH is formaldehyde dehydrogenase); Potency, µM (doses to about 57.1 µM), hits mostly inhibitors; actives 1.6% (n = 230,000); AID 2147; also: nearly all actives have a fitted effect of over 50% in size
LMNA splice mod – modulators of lamin A splicing | HeLa LMNA splicing GFP/RFP minigene ratio, 48 h | Potency, µM (highest dose often 46.1 µM), actives largely listed as inhibitors | AID 1487 | actives 0.01% (n = 200,000); active = well fitted inhibition curve with a large enough effect in the signal ratio, with a control signal flat, not every such curve was filed as active; inconclusive = small, poorly fitted or top-dose-only effect, or effect the other way, or a change in a side signal; the % refers to the signal ratio
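S3 HeLa cells stably expressing lamin A-EGFP splicing minigene plus DsRed2, 600 cells/well, 48 h compound exposure at 37C. Laser-scanning cytometry; analysed as GFP (500-530 nm)/RFP (575-640 nm) total intensity ratio; 0.5% DMSO vehicle.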
HTT ATP protect – Huntington cell model cytoprotection by ATP luminescence | PC12 HTT-Q103 induced, cytoprotection, ATP luminescence, 40 h | Potency, µM (highest dose often 56.4 µM), most hits filed as activators | actives 0.14% (n = 230,000); active = well fitted curve in the direction sought with a large enough effect; inconclusive = small, poorly fitted or top-dose-only effect, or another doubt; inactive = no such curve, though single readings can be large; an effect the other way counts as inactive or inconclusive; also: nearly all actives have a fitted effect of over 45% in size
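Rat PC12, Q103 Htt exon1-GFP fusion, ecdysone promoter; tebufenozide inducer 100 nM final; compound titration; qHTS, 1500 cells/well; ATPlite luminescent read.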
Numbers stand for hits; i = inactive; ? = inconclusive; nt = no result shown; [ ] = another dose, or the depositor's remark. Unless noted, calls follow the shape of the dose curve; as a rule, active = well fitted inhibition curve with a large enough effect (not every such curve was filed as active); inconclusive = small, poorly fitted or top-dose-only effect, or another doubt; inactive = no such curve, though single readings can be large or run the other way.

SMILES | ALDH1A1 inh | HPGD block | HttQ103 aggreg | KDM4E inh | LMNA splice mod | HTT ATP protect
O=C(CNC(=O)c1ccc(Cl)cc1)OCc1cc(=O)n2nc(C3CCCCC3)sc2n1 | nt | nt | nt | nt | i | nt
O=c1c(-c2cccs2)nc2cnc(Nc3ccccc3)nc2n1C[C@H]1CCCO1 | ? | nt | nt | nt | ? | i
CCOC(=O)COc1ccc(Br)cc1/C=C\c1[nH]c(=O)[nH]c(=O)c1[N+](=O)[O-] | ? | 16µM | i | i | ? | i[0.074 µM]
COc1ccc(-c2cc(=O)oc3cc(OCC(C)=O)ccc23)cc1 | ? | 31.6µM | i | ? | ? | nt
CCOC(=O)C1=C(C)Nc2ccccc2N=C1NC(=O)C(c1ccccc1)c1ccccc1 | 0.14µM | nt | i | i | nt | i[10 µM]
O=C(c1cc(-c2ccccn2)nc2c(Cl)cccc12)N1CCN(C(=O)C2CCCO2)CC1 (stereo not given) | i | i | i | i | i | i
COC(=O)c1scc(C)c1N1C(=O)c2ccccc2C1=O | i | nt | i[9.22 µM] | i | i | i[10 µM]
NC[C@@H]1O[C@@H](O[C@H]2[C@@H](O)[C@H](O[C@@H]3[C@H](O)[C@H](N)C[C@H](N)[C@H]3O[C@@H]3O[C@@H](CO)[C@H](O)[C@H](O)[C@@H]3N)O[C@H]2CO)[C@H](N)[C@H](O)[C@@H]1O | nt | nt | nt | nt | nt | i[1.9 µM]
N#C/C(=C\c1cccs1)C(=O)c1ccccc1Cl | 22µM | nt | i[9.22 µM] | ? | nt | i[10 µM]
Cc1ccc(NC(=O)CSc2ccccc2NC(=O)c2ccccc2Cl)cc1Cl | i | i | i | i | ? | i[10 µM]
O=C(c1ccc(C(=O)N2CCOCC2)s1)N1CCOCC1 | i | 20µM | i | i | i | i
O=C1C[C@@H](O)[C@@H](O)[C@@H]2[C@H]3C(=O)N(c4ccc(F)cc4F)C(=O)[C@@H]3CC[C@H]12 | i[13.5 µM] | nt | nt | nt | nt | i[10 µM]
CC(C)C(=O)Nc1ccc(C(=O)c2ccccc2)cc1 | ? | 14µM | ? | i | i | i[1.9 µM]
Cc1ccc(/C(N)=N/OC(=O)c2cccs2)cc1 | i | i | i | i | i | i[10 µM]
Cc1cc(-c2ccccc2)n(-c2ccc(C(N)=O)cc2)n1 | ? | 31.6µM | i | i | i | i[10 µM]
COc1ccc(CN2CCN(C(=O)c3cccnc3)CC2)cc1Br | ? | i | i | ? | i | i[10 µM]
COc1ccc(CCNC(=O)c2cc(-c3ccc(C)c(C)c3O)n[nH]2)cc1OC | ? | i | i[1.84 µM] | i | i | i
Cc1cc([N+](=O)[O-])nn1CC(=O)N/N=C/c1ccccc1Br | i | nt | i[9.22 µM] | i | nt | i[10 µM]
N#CCSc1nnc(Nc2ccccc2)s1 | ? | 28µM | i | i | i | i
COc1cc(C(Nc2ccc(S(=O)(=O)NCC3CCCO3)cc2)C(=O)NC(C)(C)C)cc(OC)c1OC (stereo not given) | nt | nt | i[9.22 µM] | i | nt | i[10 µM]
Nc1nc(Sc2ccc([N+](=O)[O-])c3nonc23)c2[nH]cnc2n1 | 2µM | 1.3µM | nt | nt | nt | i[10 µM]
COc1ccc(C(=O)CSc2ccc(-c3ccco3)nn2)cc1 | 22µM | i | i | ? | i | i[10 µM]
c1ccc(CCc2nn3c(-c4ccncc4)nnc3s2)cc1 | 10µM | 5µM | 1.1µM | i | i | i[10 µM]
CC(C)CCN1C(=O)c2ccc(C(=O)NCC3CCCO3)cc2C1=O (stereo not given) | 4.47µM | i | i | i | i | i
COc1ccc(-c2cnnc(CCCn3ccnc3-c3ccccc3)n2)cc1 | i[13.5 µM] | nt | nt | nt | nt | i[10 µM]
SMILES | ALDH1A1 inh | HPGD block | HttQ103 aggreg | KDM4E inh | LMNA splice mod | HTT ATP protect
CCCn1c(O)c(N=NC(=O)c2cccnc2)c2cc(Br)ccc21 | 1.12µM | nt | i[9.22 µM] | ? | nt | i[10 µM]
N#C/C(=C\c1c(N2CCCCCC2)nc2ccccn2c1=O)C(=O)NCc1ccco1 | 12.6µM | nt | i[9.22 µM] | i | nt | i[10 µM]
COc1cc(OC)cc(C(=O)N[C@H](C(=O)OCC(=O)Nc2sccc2C#N)C(C)C)c1 | 28µM | nt | i | i | i | i[10 µM]
C=CCOC(=O)C(=O)/C=C/c1ccc2c(c1)Cc1ccccc1-2 | i | nt | i[9.22 µM] | i | nt | i[10 µM]
COc1cccc(C(=O)CN2CCN(S(=O)(=O)c3ccc(Cl)cc3)CC2)c1 | nt | nt | nt | nt | i | nt
CCCOc1ccc(OC(=O)c2c(-c3ccccc3Cl)noc2C)cc1 | nt | nt | nt | nt | i | nt
Cc1ccc(C)c(NC(=O)CSc2ccc(-c3ccco3)nn2)c1 | 3.2µM | i | i | i | i | i[10 µM]
CC(=O)C1=C(O)C(=O)N(Cc2ccco2)C1c1ccccc1F (stereo not given) | 10µM | nt | i | i | nt | i
CC(C)=C(NC(=O)c1ccccc1)C(=O)Nc1ccc(C(=O)O)cc1 | nt | nt | i[9.22 µM] | i | nt | i[10 µM]
Cc1oc2cc3c(C(=O)N4CCCCC4)c(C)oc3cc2c1C(=O)N1CCCCC1 | ? | 4.5µM | i | i | ? | i

Screening data: PubChem BioAssay, National Center for Advancing Translational Sciences (NCATS)
